Drawing on PubChem BioAssay (NCI), this text covers growth for 38 compounds.

The structures appear in SMILES notation. Compounds without any hit were thinned out: in the full panel of roughly 83,000, 20% have a hit.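 For each line, cells grew in 96-well plates with the test compound present at a single concentration for 48 hours.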 A number with no mark means an inactive call. Active and inactive are the calls of the source. The calls were made as follows: active = growth percent below 10; inactive = the rest.

The first assay deals with HCC-2998 colon. Description: NCI-60 one-dose screen, 48 h (100 = growth as untreated, 0 = no growth, -100 = all killed). The following applies: 10 µM unless noted.
Regarding `N#Cc1nc(-c2ccccc2)oc1S(=O)(=O)N1CCCCC1`, the growth is 105%.
Same read-out and setting: then `COc1ccc(-c2nn3c(-c4ccccc4F)nnc3s2)cc1`, with 70%.
Same read-out and setting: the result for `COc1cc(OC)c(C2C(Cl)C(=O)N2Nc2ncnc3ccccc23)cc1OC` (stereo unspecified) reads 111%; that for `O=C(CSc1nc2sc3c(c2c(=O)n1-c1ccc(Cl)cc1)CCCC3)N/N=C/c1ccc(F)cc1`, 112%.
As to `Nc1ncc(-c2ccc3ncnc(N4CCc5cc(F)c(Cl)cc54)c3c2)cc1CO`, the growth was 8.47% (active).
On the same count and under the same terms, then `CN(C)CCCOc1c2ccc(Cl)cc2nc2c1oc1ccc(Cl)cc12`, with -67.9% (active); and `NS(=O)(=O)c1ccc(Nc2nc(SCC(=O)c3ccc(Cl)cc3)nc3ccccc23)cc1`, with 123%; and `N#Cc1nc(-c2ccccc2)oc1N1CC[C@@H](CO)C1`, with 110%.
For `CC(C)(C)Nc1nc2c(OCCc3ccccc3)cccn2c1-c1ccc(O)cc1`, the growth is 52.2%.
On the same count and under the same terms, then `N#Cc1c(-c2ccc(Cl)cc2)nc(SCc2ccc(F)cc2)nc1N1CCNCC1`, with -31.8% (active); and `Fc1ccc(-c2cc3nc(C(Cl)Cl)nc(-c4ccccc4)n3n2)cc1`, with -47.1% (active).
As to `COc1cc(/C=C/C(=O)c2ccccc2)ccc1Oc1nc(NCCO)nc(N2CCOCC2)n1`, the growth is 113%.
The same measure, in the same setting: the result for `O=C(N/N=C/c1ccc[nH]1)c1[nH]c2ccc(Br)cc2c1-c1ccccc1` reads 17.2%.
For the compound `CN(C)c1ccc(/C=C2\Cc3c(F)ccc(Br)c3C2=O)cc1`, the growth was 104%.
On the same count and under the same terms, the result for `CC(C)(C)Nc1nc2c(OCCc3ccccc3)cccn2c1-c1cccc(F)c1` reads 4.84% (active).
Same read-out and setting: then `OC1CCN(CCCOc2c3ccc(Cl)cc3nc3c2oc2ccc(Cl)cc23)CC1`, with 36.8%.
Consider `Fc1ccc(-c2cc3nc(C(Cl)Cl)nc(-c4ccc(Cl)cc4)n3n2)cc1`, for which the growth was -60.4% (active).
For the compound `COC(=O)C(Cc1ccccc1)NS(=O)(=O)/N=C1\NC(=O)NC1=C(Cl)Cl` (stereo unspecified), the growth was 113%.
`Nc1cc(-c2c[nH]c3ccccc23)nc2cc(-c3c[nH]c4ccccc34)nn12`: the growth is 21%.
Still for that read-out and setting: the result for `O=C(N/N=C/c1ccco1)c1[nH]c2ccc(Br)cc2c1-c1ccccc1` reads 23%; that for `OC1CCN(CCCOc2c3ccccc3nc3c2oc2ccc(Cl)cc23)CC1`, 21.9%.
Same read-out and setting: the result for `CN(C)CCCOc1c2ccc(Cl)cc2nc2c1oc1ccccc12` reads -58.1% (active); that for `Cc1[nH]nc2ncc(C#Cc3cncc(C(=O)Nc4ccc(CN5CCN(C)CC5)c(C(F)(F)F)c4)c3)cc12`, 44.4%.
Take `Cc1sc2c(c1C)c(=O)nc1c(-c3nc(-c4ccc(F)cc4)no3)n[nH]n12`: the growth is 104%.
Still for that read-out and setting: the result for `C#Cc1nc(C2=C(C)C(O)/C(=N/O)C2)cs1` (stereo unspecified) reads 117%; that for `Cc1ccc(C(=O)Nc2cccc(C(F)(F)F)c2)cc1Nc1nc(-c2cnccn2)nc2c1cnn2C`, 47.9%; that for `CN1CCc2c(sc3ncnc(N/N=C/c4ccc(Cl)c(Cl)c4)c23)C1`, -47.9% (active).
On the same count and under the same terms, then `CC(=O)Nc1cc(F)cc(-c2ccc3[nH]cc(-c4ccccc4)c3n2)c1`, with -19% (active); and `CS(=O)(=O)c1ccc(-n2cc(/C=C/C(=O)c3ccc(NC(=O)CO[N+](=O)[O-])cc3)c(-c3ccc(Cl)cc3)n2)cc1`, with 93.4%; and `CC(C)(C)Nc1nc2c(OCCc3ccccc3)cccn2c1-c1ccc(Cl)cc1`, with 24.7%.
For the compound `N#Cc1nc(-c2ccccc2)oc1S(=O)(=O)N1CCN(CCc2ccccn2)CC1`, the growth was 114%.
Turning to `C#Cc1nc(C2=C(C)C(OC(=O)CCC(=O)O)CC2)cs1` (stereo unspecified), the growth was 109%.
With `O=C(NNc1nc2cc(F)ccc2n2c(CN3CC4(COC4)C3)ccc12)c1cnccn1`, the growth was 57.3%.
Same read-out and setting: then `Cc1cccc(/C=C/c2nn3c(-c4ccco4)nnc3s2)c1`, with 95%; and `CCN1C(=S)N(CC)C2C1N=C(SC)N2/N=C/C=C/c1ccccc1[N+](=O)[O-]` (stereo unspecified), with 112%; and `Nc1cc(-c2c[nH]c3ccc(F)cc23)nc2cc(-c3c[nH]c4ccc(F)cc34)nn12`, with 72.5%.
The same measure, in the same setting: the result for `Clc1ccc(Cc2nnc3sc(-c4cccnc4)nn23)cc1` reads 105%; that for `NS(=O)(=O)c1cccc(Nc2nc(SCC(=O)c3ccc(Br)cc3)nc3ccccc23)c1`, 86.1%.

In a further assay the test system is KM12 colon. The description is as above. The following applies: 10 µM unless noted.
As for `N#Cc1nc(-c2ccccc2)oc1S(=O)(=O)N1CCCCC1`, the growth is 101%.
With `COc1ccc(-c2nn3c(-c4ccccc4F)nnc3s2)cc1`, the growth is 31.8%.
The same measure, in the same setting: then `COc1cc(OC)c(C2C(Cl)C(=O)N2Nc2ncnc3ccccc23)cc1OC` (stereo unspecified), with 101%.
With `O=C(CSc1nc2sc3c(c2c(=O)n1-c1ccc(Cl)cc1)CCCC3)N/N=C/c1ccc(F)cc1`, the growth was 90.1%.
The same measure, in the same setting: the result for `Nc1ncc(-c2ccc3ncnc(N4CCc5cc(F)c(Cl)cc54)c3c2)cc1CO` reads 0.831% (active).
As for `CN(C)CCCOc1c2ccc(Cl)cc2nc2c1oc1ccc(Cl)cc12`, the growth was -62.3% (active).
On the same count and under the same terms, the result for `NS(=O)(=O)c1ccc(Nc2nc(SCC(=O)c3ccc(Cl)cc3)nc3ccccc23)cc1` reads 87%; that for `N#Cc1nc(-c2ccccc2)oc1N1CC[C@@H](CO)C1`, 111%; that for `CC(C)(C)Nc1nc2c(OCCc3ccccc3)cccn2c1-c1ccc(O)cc1`, 38.2%.
Same read-out and setting: then `N#Cc1c(-c2ccc(Cl)cc2)nc(SCc2ccc(F)cc2)nc1N1CCNCC1`, with 33.6%; and `Fc1ccc(-c2cc3nc(C(Cl)Cl)nc(-c4ccccc4)n3n2)cc1`, with -37.7% (active).
Consider `COc1cc(/C=C/C(=O)c2ccccc2)ccc1Oc1nc(NCCO)nc(N2CCOCC2)n1`, for which the growth was 102%.
For the compound `O=C(N/N=C/c1ccc[nH]1)c1[nH]c2ccc(Br)cc2c1-c1ccccc1`, the growth is 10.4%.
Still for that read-out and setting: then `CN(C)c1ccc(/C=C2\Cc3c(F)ccc(Br)c3C2=O)cc1`, with 93.1%; and `CC(C)(C)Nc1nc2c(OCCc3ccccc3)cccn2c1-c1cccc(F)c1`, with 4.77% (active); and `OC1CCN(CCCOc2c3ccc(Cl)cc3nc3c2oc2ccc(Cl)cc23)CC1`, with -74.3% (active).
For `Fc1ccc(-c2cc3nc(C(Cl)Cl)nc(-c4ccc(Cl)cc4)n3n2)cc1`, the growth is -17.1% (active).
Still for that read-out and setting: the result for `COC(=O)C(Cc1ccccc1)NS(=O)(=O)/N=C1\NC(=O)NC1=C(Cl)Cl` (stereo unspecified) reads 9.49% (active); that for `Nc1cc(-c2c[nH]c3ccccc23)nc2cc(-c3c[nH]c4ccccc34)nn12`, 10.3%; that for `O=C(N/N=C/c1ccco1)c1[nH]c2ccc(Br)cc2c1-c1ccccc1`, 12.8%.
Turning to `OC1CCN(CCCOc2c3ccccc3nc3c2oc2ccc(Cl)cc23)CC1`, the growth is 1.06% (active).
On the same count and under the same terms, then `CN(C)CCCOc1c2ccc(Cl)cc2nc2c1oc1ccccc12`, with 0.963% (active); and `Cc1[nH]nc2ncc(C#Cc3cncc(C(=O)Nc4ccc(CN5CCN(C)CC5)c(C(F)(F)F)c4)c3)cc12`, with 8.98% (active); and `Cc1sc2c(c1C)c(=O)nc1c(-c3nc(-c4ccc(F)cc4)no3)n[nH]n12`, with 106%.
Still for that read-out and setting: then `C#Cc1nc(C2=C(C)C(O)/C(=N/O)C2)cs1` (stereo unspecified), with 42.9%; and `Cc1ccc(C(=O)Nc2cccc(C(F)(F)F)c2)cc1Nc1nc(-c2cnccn2)nc2c1cnn2C`, with 56.6%; and `CN1CCc2c(sc3ncnc(N/N=C/c4ccc(Cl)c(Cl)c4)c23)C1`, with 22.8%.
For the compound `CC(=O)Nc1cc(F)cc(-c2ccc3[nH]cc(-c4ccccc4)c3n2)c1`, the growth was -41% (active).
On the same count and under the same terms, the result for `CS(=O)(=O)c1ccc(-n2cc(/C=C/C(=O)c3ccc(NC(=O)CO[N+](=O)[O-])cc3)c(-c3ccc(Cl)cc3)n2)cc1` reads 107%; that for `CC(C)(C)Nc1nc2c(OCCc3ccccc3)cccn2c1-c1ccc(Cl)cc1`, 32.7%.
Take `N#Cc1nc(-c2ccccc2)oc1S(=O)(=O)N1CCN(CCc2ccccn2)CC1`: the growth was 84.1%.
On to `C#Cc1nc(C2=C(C)C(OC(=O)CCC(=O)O)CC2)cs1` (stereo unspecified), for which the growth is 79.2%.
Same read-out and setting: then `O=C(NNc1nc2cc(F)ccc2n2c(CN3CC4(COC4)C3)ccc12)c1cnccn1`, with 23%; and `Cc1cccc(/C=C/c2nn3c(-c4ccco4)nnc3s2)c1`, with 105%.
Take `CCN1C(=S)N(CC)C2C1N=C(SC)N2/N=C/C=C/c1ccccc1[N+](=O)[O-]` (stereo unspecified): the growth is 97.6%.
On the same count and under the same terms, then `Nc1cc(-c2c[nH]c3ccc(F)cc23)nc2cc(-c3c[nH]c4ccc(F)cc34)nn12`, with 40.6%; and `Clc1ccc(Cc2nnc3sc(-c4cccnc4)nn23)cc1`, with 99.7%; and `NS(=O)(=O)c1cccc(Nc2nc(SCC(=O)c3ccc(Br)cc3)nc3ccccc23)c1`, with 69.7%.
